Bioassay records from PubChem BioAssay.
A selection: hits, their analogues and other compounds. The true share with any hit is near 2.5%.
ASK1 primary – ASK1 kinase inhibitors, primary screen, biochemical, AlphaScreen | AlphaScreen MKK6 phosphorylation by ASK1, luminescence | inhibition, % at 7.44 µM | actives 0.99% (n = 22,000); in the data active means inhibition above about 35%;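 further: 0% = median of compound wells and 100% = no enzyme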
ULK1 inh – ULK1 kinase inhibitors, primary screen, biochemical, AlphaScreen; inhibition, % at 5.96 µM; AlphaScreen Atg13 phosphorylation by ULK1, luminescence; actives 1.9% (n = 30,000); in the data active means inhibition above about 43%;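 further: 0% = median of compound wells and 100% = no enzyme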
Target sequence (O75385 whole entry, looked up): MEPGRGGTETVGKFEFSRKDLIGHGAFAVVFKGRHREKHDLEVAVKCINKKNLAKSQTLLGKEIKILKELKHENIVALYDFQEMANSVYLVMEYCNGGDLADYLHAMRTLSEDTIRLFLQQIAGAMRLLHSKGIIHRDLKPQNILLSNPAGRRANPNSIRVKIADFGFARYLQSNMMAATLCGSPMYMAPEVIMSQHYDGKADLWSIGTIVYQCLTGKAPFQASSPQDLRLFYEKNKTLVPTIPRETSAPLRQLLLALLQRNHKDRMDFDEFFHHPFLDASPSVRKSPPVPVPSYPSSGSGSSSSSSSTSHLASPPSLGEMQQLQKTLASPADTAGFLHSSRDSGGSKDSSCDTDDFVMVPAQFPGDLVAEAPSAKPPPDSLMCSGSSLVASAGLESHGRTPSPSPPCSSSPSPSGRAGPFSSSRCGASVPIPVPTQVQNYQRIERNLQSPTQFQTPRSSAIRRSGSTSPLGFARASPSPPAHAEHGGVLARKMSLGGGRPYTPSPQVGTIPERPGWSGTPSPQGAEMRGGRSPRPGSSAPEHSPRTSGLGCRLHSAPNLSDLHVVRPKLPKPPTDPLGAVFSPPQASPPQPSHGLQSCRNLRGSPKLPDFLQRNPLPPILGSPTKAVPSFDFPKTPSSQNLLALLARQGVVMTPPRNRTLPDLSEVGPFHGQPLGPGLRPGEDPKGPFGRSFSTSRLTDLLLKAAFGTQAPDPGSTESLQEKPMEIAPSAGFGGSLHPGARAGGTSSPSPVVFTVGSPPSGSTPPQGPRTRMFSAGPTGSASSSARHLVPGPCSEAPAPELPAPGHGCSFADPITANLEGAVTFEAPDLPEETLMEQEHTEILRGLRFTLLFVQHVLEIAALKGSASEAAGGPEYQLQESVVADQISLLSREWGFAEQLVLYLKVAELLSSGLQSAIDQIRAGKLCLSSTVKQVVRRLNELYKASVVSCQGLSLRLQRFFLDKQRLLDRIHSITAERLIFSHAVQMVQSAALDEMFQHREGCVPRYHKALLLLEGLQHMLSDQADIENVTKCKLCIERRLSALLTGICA
* marks the source's active call; other numbers are inactive results; . = no result given; ! = not active in a repeat.

SMILES | ASK1 primary | ULK1 inh
COc1cc(Nc2nc(-c3ccc(N4CCOCC4)nc3)ncc2C)cc(OC)c1OC | 8.6 | 88.7*
Cc1ccc(-c2cccc3cnc(Nc4cccc(C(=O)N5CCOCC5)c4)nc23)cn1 | 6.1 | 63.9*
c1ccc(OCCNc2ccnc(Nc3cccnc3)n2)cc1 | -8.2 | 7.2
O=C1CCCN1CCn1cnc2c(NCc3cccnc3)nc(NCc3ccc4c(c3)OCO4)nc21 | -10.4 | 0.9
N#C/C(=C\c1nn(-c2ccccc2)c(N)c1C#N)c1ccco1 | . | 44.6*
CC(=O)Nc1ccc(Nc2ccnc(Nc3ccncn3)n2)cc1 | 16.3 | 67.7*
CN(C)c1cccc(Nc2nccc(NC3CC3)n2)c1 | -0.6 | -0.5
CCN(CC)CCCC(C)Nc1c2ccc(Cl)cc2nc2ccc(OC)cc12 (centres undefined) | . | 3.5
Cn1nccc1Nc1cc(C(=O)NC2CCN(Cc3ccccc3)CC2)c2ccccc2n1 | 22.1 | -23.5
CCCNc1ccnc(NCc2cccnc2)n1 | 3.1 | -2.7
CS(=O)(=O)c1ccc(NCCc2ccccc2)cc1 | . | 68.2*
N[C@H]1CCC[C@H](C(=O)Nc2ccc3cnccc3c2)C1 | -2.0 | 75.0*
N#Cc1cc(-c2ccnc(Nc3ccc(-n4cnc(N5CCOCC5)n4)cc3)n2)cc(N2CCCC(O)C2)c1 (centres undefined) | 13.7 | 6.0
c1ccc(OCCNc2nc(Nc3ccc(N4CCOCC4)cc3)nc3nc[nH]c23)cc1 | 26.3 | 69.0*
NC(=O)c1ccnc(N2CCC(N3CCOCC3)CC2)c1 | -3.3 | -4.2
Nc1cc(-c2csc3ccccc23)ncn1 | -12.7 | 5.3
NCC(O)c1ccc(O)c(O)c1 (centres undefined) | . | 80.3*
CC(C)n1cnc2c(NC3CC3)nc(Nc3ccc(N4CCOCC4)cc3)nc21 | -3.2 | 19.8
NC1CCC(C(=O)Nc2ccc3[nH]ncc3c2)CC1 (centres undefined) | 14.3 | 55.1*!
COc1cc(Nc2cc(Nc3ccncc3)ncn2)cc(OC)c1OC | 17.4 | 62.4*
Cc1nc2ccc(-c3cn[nH]c3)cc2c(=O)n1C | 5.0 | 26.2
COc1cc2nc(NCc3cccnc3)nc(Nc3ccc(N4CCOCC4)cc3)c2cc1OC | 20.9 | 17.2
CC(=O)Nc1ccc(NC(=O)c2cccc(N3CCOCC3)c2)cc1 | -23.6 | 6.3
COc1cc2nc(Nc3ccc(N4CCOCC4)cc3)nc(Nc3ccc(NC(C)=O)cc3)c2cc1OC | 31.0 | 4.3
CC(C)n1cnc2c(Nc3ccc(Oc4ccccc4)cc3)nc(Nc3cccnc3)nc21 | 14.7 | 7.8
SMILES | ASK1 primary | ULK1 inh
CC(C)n1cnc2c(Nc3ccc4c(c3)OCO4)nc(N3CCC(N4CCOCC4)CC3)nc21 | 10.0 | 22.6
NC(=O)c1ccc(Nc2ncc(Cl)c(-c3ccccc3)n2)cc1 | 9.4 | 31.1
CCN(CC)C(=O)C1CCCN(c2nc(Nc3ccc(N4CCOCC4)cc3)c3ncn(CCN4CCCC4=O)c3n2)C1 (centres undefined) | 2.8 | 1.5
c1ccc(Oc2ccc(Nc3nc(N4CCOCC4)nc4c3ncn4-c3ccccc3)cc2)cc1 | 26.1 | 1.3
O=C(NCCCN1CCCC1=O)c1csc(NCc2ccc3c(c2)OCO3)n1 | -8.6 | 5.7
NC(=O)c1ccc2[nH]nc(-c3cccc(OCCN4CCCCC4)c3)c2c1 | 5.9 | 61.0*
CN(C)CCOc1cc(-c2cn[nH]c2)c(F)cc1NC(=O)[C@H]1Cc2ccccc2CN1 | 9.9 | 10.8
FC(F)(F)c1ccc(Cn2cnc3c(Nc4ccc5c(c4)OCO5)nc(Nc4ccc(C(F)(F)F)cc4)nc32)cc1 | 13.1 | -8.2
COc1nc(Nc2ccc(Oc3ccccc3)cc2)nc(-c2ccc(C(N)=O)cc2)n1 | 3.8 | -35.8
NC(=O)c1cccc(-c2ccc(N3CCOCC3)nc2)c1 | -11.1 | 6.8
O=C(NCc1ccccc1)c1ccc2cncc(-c3ccccc3)c2n1 | . | 73.6*
COc1cc2nc(Nc3cccc(N(C)C)c3)nc(NCCOc3ccccc3)c2cc1OC | 39.8* | -31.5
O=C(NCc1cccnc1)c1csc(NCCN2CCOCC2)n1 | -13.2 | 10.3
COC(=O)[C@@H](N)Cc1ccc(O)c(O)c1 | . | 14.2
Cc1ncn(-c2ccc(Nc3ncc(C)c(Nc4ccccc4C(N)=O)n3)cc2)n1 | 0.8 | 72.3*
O=C(NC1CC1)c1cccc(N2CCN(c3ccccn3)CC2)n1 | 2.8 | 2.9
CNC(=O)c1cc(F)ccc1Nc1cc(Nc2cccc(OC)c2)ncc1C(F)(F)F | 0.4 | 83.8*
Cc1cc(Nc2ccc(N3CCOCC3)cc2)nc(Nc2ccncc2)n1 | 20.5 | 5.3
COc1cc2nc(Nc3ccccc3)nc(NCCOc3ccccc3)c2cc1OC | -6.1 | -17.6
O=C(Nc1ccc(N2CCOCC2)cc1)c1cncc(Nc2ccncc2)c1 | -27.9 | 65.8*
CCN(CC)C(=O)C1CCCN(c2ncc(C(=O)Nc3ccc(Oc4ccccc4)cc3)s2)C1 (centres undefined) | 4.2 | -4.7
CC(C)n1cnc2c(NCc3cccc(C(F)(F)F)c3)nc(NCCCN3CCCC3=O)nc21 | 7.5 | -2.8
N[C@H](C(=O)O)[C@H](O)c1ccc(O)c(O)c1 | . | 88.6*
COc1cc(Nc2ccnc(-c3ccc(N4CCOCC4)nc3)n2)cc(OC)c1OC | 8.5 | 73.6*
COCCNC(=O)c1ccc2cncc(-c3ccsc3)c2n1 | . | 53.2*
SMILES | ASK1 primary | ULK1 inh
COc1cccc(OCc2nc3ccc(-c4ccnc(N)n4)cc3[nH]2)c1 | 10.1 | 62.1*
O=C(NC1CC1)c1ccc(-c2cc(C(=O)NC3CC3)ccn2)cc1 | -19.9 | 4.1
Nc1nc(NC2CC2)cc(-c2ccc(N3CCOCC3)nc2)n1 | 2.2 | 6.7
COc1ccc(Cn2c(=O)c3ncccc3n(CC(=O)NCc3ccc(F)cc3)c2=O)cc1 | . | 7.4
O=C(Nc1ccc(N2CCOCC2)cc1)c1ccnc(Nc2ccncc2)c1 | -22.4 | 48.7*
COc1ccc(-c2nc(NCCCN3CCCC3=O)c3ncn(C4CCCCC4)c3n2)cc1 | 0.1 | -16.6
CCOC(=O)c1ccccc1O | . | 54.0*
CC(=O)Nc1ccc(NC(=O)c2csc(Nc3ccnn3C)n2)cc1 | 7.9 | 13.6
CCNc1nc(Nc2cc(OC)c(OC)c(OC)c2)c2ncn(C(C)C)c2n1 | 8.2 | -20.8
COc1cc(Nc2nccc(NCCCN3CCCC3=O)n2)cc(OC)c1OC | -1.1 | 52.0*
CCCNC(=O)c1ccnc(NCCCN2CCCC2=O)c1 | -36.0 | 60.5*
c1cc(-c2ccc3nonc3c2)nc(Nc2ccc(N3CCOCC3)cc2)n1 | 13.9 | -0.2
COC(CNc1cc(-c2cncc(-c3ccc(F)cc3)c2)nc(C)n1)OC | . | -15.6
COc1ccc(CCNc2nc(NCc3ccc4c(c3)OCO4)nc3cc(OC)c(OC)cc23)cc1 | 5.8 | 2.4
CCOC(=O)C1=C(CC)NC2=C(C(=O)CCC2)C1c1ccc(O)c([N+](=O)[O-])c1 (centres undefined) | . | -6.8
OCCNc1nc(Nc2ccc(C(F)(F)F)cc2)nc2c1ncn2Cc1ccc(C(F)(F)F)cc1 | 0.8 | -38.6
COc1cc(Nc2nc(Nc3cc(OC)c(OC)c(OC)c3)c3ncn(Cc4ccc(C(F)(F)F)cc4)c3n2)cc(OC)c1OC | 18.8 | -19.4
O=C(Nc1ccc(N2CCOCC2)cc1)c1cccc(Nc2ccc(-n3ccnc3)cc2)c1 | 14.3 | 44.4*
COc1ccc(-c2nc(C(=O)Nc3ccccc3)cs2)cc1 | 1.8 | -28.7
Cn1nccc1Nc1cc(C(=O)Nc2ccc(N3CCOCC3)cc2)ccn1 | 19.8 | 8.5
CCC(NC(C)C)C(O)c1ccc(O)c(O)c1 (centres undefined) | . | 8.2
O=S(=O)(NCc1ccccc1)c1ccc(-c2ncnc3[nH]ccc23)cc1 | 0.7 | 45.3*
C=CCN1CCN(c2c(Cl)cccc2NC(=O)c2cnc3ccccc3n2)CC1 | 4.7 | -8.7
C[n+]1c2cc(N)ccc2cc2ccc(N)cc21 | . | 70.5*
